Screens as filed in PubChem.
Rows were chosen to be rich in hits. Some 11% of all compounds tested hit in one or more screens of this group.
G9a block – qHTS Assay for Inhibitors of Histone Lysine Methyltransferase G9a; Histone-lysine N-methyltransferase EHMT2 (Homo sapiens), Q96KQ7; G9a H3K9 monomethylation, AlphaScreen, 2 h; Potency, µM (doses to about 102 µM), hits mostly inhibitors; actives 8.8% (n = 350,000); AID 504332, 2011; note: nearly all actives have a fitted effect of over 75% in size
Target sequence (Q96KQ7 913-1193 limits assumed): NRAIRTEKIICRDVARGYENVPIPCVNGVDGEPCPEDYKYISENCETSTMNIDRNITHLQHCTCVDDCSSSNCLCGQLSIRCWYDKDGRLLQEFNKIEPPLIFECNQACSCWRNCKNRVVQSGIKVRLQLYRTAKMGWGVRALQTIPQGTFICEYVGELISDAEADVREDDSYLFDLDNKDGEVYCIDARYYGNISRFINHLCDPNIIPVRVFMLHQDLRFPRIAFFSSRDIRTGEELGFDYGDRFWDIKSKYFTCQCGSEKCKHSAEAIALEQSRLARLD
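Readings reflect AlphaScreen signal from monomethyl-H3K9 antibody detection. HMT at 20 nM; substrate b-H3K9 500 nM; cofactor SAM 20 uM; 2 h RT reaction; compounds tested as titrations in qHTS with 15 min preincubation.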
Tau fibril FP – qHTS for Inhibitors of Tau Fibril Formation, Fluorescence Polarization; AID 1468, 2008; Potency, µM (highest dose often 57.7 µM), actives largely listed as inhibitors; K18 P301L tau heparin fibrillization, Alexa594 FP, 6 h; Microtubule-associated protein tau (Homo sapiens), P10636; actives 0.39% (n = 280,000); note: nearly all actives have a fitted effect of over 55% in size
Target sequence (P10636 561-689 P618L limits assumed): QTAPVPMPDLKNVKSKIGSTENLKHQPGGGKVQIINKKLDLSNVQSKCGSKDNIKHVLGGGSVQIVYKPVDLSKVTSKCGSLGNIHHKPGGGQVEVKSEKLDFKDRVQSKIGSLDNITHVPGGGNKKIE
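Steps: dispense K18 P301L tau (15 uM plus 0.24 uM Alexa 594 tracer, final) in pH 7 sodium acetate; add compound; add heparin (20 uM final); incubate 6 hr, 37 C; add ThT (30 uM final); after 1 hr ambient, read FP.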
Tau fibril ThT – qHTS for Inhibitors of Tau Fibril Formation, Thioflavin T Binding | AID 1460, 2008 | recombinant tau K18 P301L, heparin-induced fibrillization, ThT fluorescence | actives 2.1% (n = 270,000) | Microtubule-associated protein tau (Homo sapiens), P10636 | Potency, µM (series often up to 57.4 µM), actives largely listed as inhibitors; note: nearly all actives have a fitted effect of over 55% in size
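Recombinant human tau K18 fragment […] carrying P301L, 15 uM unlabeled plus 0.24 uM Alexa 594-labeled, was fibrillized with 20 uM heparin in 100 mM sodium acetate pH 7 for 6 hr at 37 C; 30 uM ThT fluorescence read after 1 hr.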
Sfp PPTase inh – qHTS Assay for Inhibitors of Bacillus subtilis Sfp phosphopantetheinyl transferase (PPTase); 4'-phosphopantetheinyl transferase ffp (Bacillus subtilis), Q9F4F7; Biochemical Sfp PPTase activity, qHTS; Potency, µM, most hits filed as inhibitors; actives 3.5% (n = 310,000); AID 1490, 2009;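 note: the enzyme is Sfp with the accession as filed and its product quenches rhodamine fluorescence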
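After 15 min at room temperature with compound, 15 nM Sfp received 5 uM rhodamine-CoA plus 12.5 uM BHQ-2-ybbR (50 mM Hepes pH 7.6, 10 mM MgCl2). Rate came from the fluorescence difference over 30 min, ex 525/em 598 nm.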
Coupling enz – qHTS Assay for Inhibitors of Fructose-1,6-bisphosphate Aldolase from Giardia Lamblia: Coupling assay counterscreen; activity change, negative = inhibition, % at 58.2 µM, hits read low; coupling enzyme system counterscreen, AmpLite Red fluorescence; AID 2472, 2010; actives 0.67% (n = 290,000); in the data active = activity change below about -30%
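Fluorescence at 525 nm excitation and 598 nm emission measured inhibition of the coupled detection system without aldolase. Compounds (at 57.5 uM final) were preincubated 10 min at room temperature with coupling enzyme reagent before a 20 min substrate/AmpLite Red step.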
Tau fluor cs – Counterscreen qHTS for Inhibitors of Tau Fibril Formation, Fluorescence Polarization; Potency, µM (top dose mostly 57.7 µM); tau K18 P301L (four-repeat tau fragment) Alexa594 fluorescence, heparin fibrillization; actives 0.93% (n = 280,000); note: nearly all actives have a fitted effect of over 55% in size
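Human K18 P301L tau (15 uM unlabeled plus 0.24 uM Alexa 594-labeled, final) in 100 mM sodium acetate pH 7 was mixed with compound and 20 uM heparin and incubated 6 hr at 37 C.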
Hits are given with their value; – = inactive; ? = inconclusive; · = no result given; [ ] = remark or other dose. Unless noted, calls come from the whole dose curve; as a rule, active = well fitted curve in the direction sought with a large enough effect; inconclusive = small, poorly fitted or top-dose-only effect, or another doubt; inactive = no such curve, though single readings can be large; an effect the other way counts as inactive or inconclusive.

SMILES	G9a block	Tau fibril FP	Tau fibril ThT	Sfp PPTase inh	Coupling enz	Tau fluor cs
Cc1c(CNC2CCC(C)CC2)c(C(=O)O)c(C)n1Cc1ccc(Cl)cc1 (centres undefined)	–	–	–	·	·	–
N=c1c2c(ncn1Cc1ccco1)Oc1ccc3ccccc3c1C2c1ccccc1 (centres undefined)	?	?	–	22.4µM	–	–
CCc1ccccc1Nc1nc(N)nc(COC(=O)c2c(C)noc2C)n1	–	·	·	·	·	·
CCSCCc1nnc(NC(=O)Nc2cccc(C(F)(F)F)c2)s1	–	11µM	–	–	–	?
COc1cccc(C(=O)/C=C/c2ccc(N3CCCCC3)c([N+](=O)[O-])c2)c1	7.08µM	–	7.94µM	–	–	?
Cc1oc(C)c(C(=O)Nc2ccccc2)c1C	·	·	·	–	–	·
Cc1c(S(=O)(=O)c2ccccn2)c(N)n(Cc2ccccc2)c1C	14.1µM	–	–	–	–	–
COc1ccc(C2c3[nH]c4ccccc4c3CCN2Cc2ccoc2)c(F)c1 (centres undefined)	45µM	–	–	–	–	?
CCOC(=O)c1c(C)n(C)c2ccc(O)c(CN3CCN(C)CC3)c12	?	–	?	–	–	–
Cc1cc(=O)[nH]c2nnc(SCC(=O)Nc3ccc(OC(F)(F)F)cc3)n12	–	–	–	·	·	–
O=C1NC(NS(=O)(=O)c2ccccc2)(C(F)(F)F)C(=O)N1CCc1ccccc1 (centres undefined)	–	–	–	–	–	–
CN1c2ccccc2C(C)(C)C12CCCC(=O)N2 (centres undefined)	8.9µM	–	?	–	–	–
COC(=O)c1[nH]c(C)c(/C(O)=C2\C(=O)C(=O)N(CCN3CCOCC3)C2c2cccs2)c1C (centres undefined)	44.7µM	–	–	–	–	–
CC(=O)c1cccc(NC(=S)NC(=O)c2cccc(C)c2)c1	25.1µM	–	–	–	–	–
O=C(CC1SC(=O)N(c2ccccc2)C1=O)Nc1ccccc1 (centres undefined)	?	–	?	?	–	–
COc1ccc(N2CCN(C(=O)Cc3coc4ccc(C)cc34)CC2)cc1	15.8µM	?	–	·	·	–
Cc1ccc(O)c(N=Cc2ccc(C)s2)c1	–	?	22µM	56µM	–	?
CCOc1ccc(NC(=O)Cn2cnc3sc(C)c(S(=O)(=O)N4CCN(c5ccccc5OC)CC4)c3c2=O)cc1	–	–	?	·	·	?
Cc1ccc2nsnc2c1N	·	–	?	–	–	–
CCc1cccc(NC(=O)CCc2nc3cccnc3n2Cc2ccc(OC)cc2)c1	–	–	–	·	·	–
Cc1ccccc1-c1nc(SCc2cccnc2)c2c(=O)n(C)c(=O)n(C)c2n1	56µM	–	–	–	–	–
O=C(CCN1C(=O)c2ccc([N+](=O)[O-])cc2C1=O)Nc1nccs1	–	–	–	–	–	–
Brc1cccc(OCCN2CCCCC2)c1	7.1µM	–	–	?	–	–
O=[N+]([O-])c1ccc(Oc2cccc3cccnc23)c([N+](=O)[O-])c1	?	–	8.9µM	?	-42	16µM[quencher]
NS(=O)(=O)c1ccc(NC(=O)c2cccc3ccccc23)cc1	–	·	·	–	–	·
SMILES	G9a block	Tau fibril FP	Tau fibril ThT	Sfp PPTase inh	Coupling enz	Tau fluor cs
O=c1c(Cl)c(Cl)cnn1Cc1nnc(-c2ccc(Cl)cc2)o1	?	?	28µM	–	–	–
Cc1ccccc1Cn1c2ccccc2c2cnn(CC(=O)NC(C)CCc3ccccc3)c(=O)c21 (centres undefined)	–	?	–	·	·	–
Cc1c(C=O)c2ccccc2n1CCOc1ccccc1F	–	·	·	–	–	·
COc1ccc(-n2nnnc2SCC(=O)N2CCCC2)cc1OC	–	–	–	–	–	–
CC1=NN(c2nc(-c3ccccc3)cs2)C(=O)C1	–[0.501 µM]	–	?	–	–	?
COc1ccc2nc3sc(C(=O)NCc4cccs4)c(N)c3cc2c1	·	–	16µM	–	–	?
CCOC(=O)C1=C(N)N2C(=O)C(C)SC2=C(C(=O)OC)C1c1cccc(OC)c1 (centres undefined)	–	–	–	–	–	–
O=C(COC(=O)c1cc(-c2cccs2)nn1-c1ccccc1)Nc1ccc(Cl)c([N+](=O)[O-])c1	40µM	–	–	–	–	–
COC(=O)c1sc(-c2ccc(Cl)cc2)cc1NC(=O)COCC(=O)O	56µM	–	·	–	–	–
N#Cc1ccc(C(=O)OCC(=O)Nc2ccc(N3CCOCC3)cc2)cc1	10µM	–	?	–	–	–
CC(=O)c1sc2nc(-c3ccc(C)cc3)c3c(c2c1N)CCCC3	–	–	?	35µM	–	?
COc1ccc(NC(=O)Cn2cnc3ccc(S(=O)(=O)N4CCC(C)CC4)cc3c2=O)cc1OC	–	–	–	·	·	?
CC(=O)c1cccc(OCc2cc(C(=O)N(C)Cc3ccc(C)o3)no2)c1	·	·	·	25.1µM	–	·
CCOc1ccc(CN(C)CC(=O)Nc2cc(C)c(C)cc2[N+](=O)[O-])cc1	–	–	–	–	–	–
CCOC(=O)[C@H]1[C@H]2COc3ccc(C)cc3[C@@H]2N2C(=O)[C@@H](C)NC(=O)[C@@]12C	–[0.501 µM]	·	·	·	·	·
CCC(CC)NC(=O)CN1CCN(S(=O)(=O)c2ccc(Br)s2)CC1	–	·	·	·	·	·
Cc1ccc(/C(O)=C/c2nc3cc(C)ccc3oc2=O)cc1	·	–	–	–	–	–
COc1ccc(Nc2nnc(SCC(=O)Nc3ccc4[nH]c(=O)[nH]c4c3)s2)cc1	16µM	–	?	–	–	?
Cc1ccc(NC(=O)c2cc(N3C(=O)C=CC3=O)ccc2N2CCOCC2)cc1Cl	1.6µM	?	–	4µM	–	–
COc1ccc(C2C(=O)N(C3CCCCC3)CC(=O)N2C2CCCC2)cc1 (centres undefined)	–	–	–	–	·	–
CCCCCNC(=O)CCCCCn1c(=O)[nH]c2ccsc2c1=O	–	–	–	·	·	–
O=C(NNc1ccc([N+](=O)[O-])cc1)c1ccccc1F	35.5µM	–	?	–	–	–
O=S(=O)(NCc1ccccn1)c1cc(C(F)(F)F)ccc1Cl	?	–	–	–	–	–
COc1ccc(CNC(=O)COCc2cc(-c3cccs3)on2)cc1	–	–	–	·	·	–
CCc1ccc(NC(=O)CN2C(=O)C3CCCN3c3ccc(S(=O)(=O)N(CC)CC)cc32)cc1 (centres undefined)	?	–	–	·	·	–
Cc1ccc(OCCN2CCNCC2)c([N+](=O)[O-])c1	8.9µM	–	–	–	–	–
